The results in this text go back to PubChem BioAssay (NCATS).

The viability is a read-out of living cells in per cent, often relative to untreated cells.

Assay [1] can be described thus: Quantitative High-Throughput drug screen in 47 multiple myeloma cell lines against the NCATS MIPE library collection: KMS28PE_JCRB cell viability assay (AID 1918983). Further: nearly all actives have a fitted effect of over 35% in size. In outline:
(§1)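 500 cells/well; MIPE 4.0 drugs pin-transferred; 48 h, 37C, 5% CO2. CellTiter-Glo, 5 min RT, luminescence. Controls: DMSO 100%, media 0%.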

Assay [2] in a line: Quantitative High-Throughput drug screen in 47 multiple myeloma cell lines against the NCATS MIPE library collection: L363_DSMZ cell viability assay (AID 1918984). Further: nearly all actives have a fitted effect of over 40% in size. In outline: as §1
Assay [3] can be described thus: Quantitative High-Throughput drug screen in 47 multiple myeloma cell lines against the NCATS MIPE library collection: OPM1_PLB cell viability assay (AID 1918989). Further: nearly all actives have a fitted effect of over 40% in size. Put shortly: as §1
A short description of assay [4]: Quantitative High-Throughput drug screen in 47 multiple myeloma cell lines against the NCATS MIPE library collection: SKMM1_PLB cell viability assay (AID 1919863). Further: nearly all actives have a fitted effect of over 35% in size. The following applies: SKMM1 myeloma viability, CellTiter-Glo ATP, 48 h; viability: active compounds read low. In outline:
as §1
A general note: In ATP-based viability assays light output follows the ATP content of the culture.

Assay [5] can be described thus: Quantitative High-Throughput drug screen in 47 multiple myeloma cell lines against the NCATS MIPE library collection: U266_ATCC cell viability assay (AID 1919864). Further: nearly all actives have a fitted effect of over 35% in size. Put shortly: as §1
A short description of assay [6]: Quantitative High-Throughput drug screen in 47 multiple myeloma cell lines against the NCATS MIPE library collection: XG6_PLB cell viability assay (AID 1919865). Further: nearly all actives have a fitted effect of over 40% in size. Put shortly: as §1
Assay [7] can be described thus: Quantitative High-Throughput drug screen in 47 multiple myeloma cell lines against the NCATS MIPE library collection: KMS34_JCRB cell viability assay (AID 1918985). Further: nearly all actives have a fitted effect of over 40% in size. Put shortly:
as §1

Assay [8] can be described thus: Quantitative High-Throughput drug screen in 47 multiple myeloma cell lines against the NCATS MIPE library collection: OCIMY7_PLB cell viability assay (AID 1918987). Further: nearly all actives have a fitted effect of over 65% in size. Particulars: OCI-MY7 myeloma viability, CellTiter-Glo ATP, 48 h; viability (% of DMSO): at 45.8 µM (top of the series). In outline: as §1
The nature of assay [9]: Quantitative High-Throughput drug screen in 47 multiple myeloma cell lines against the NCATS MIPE library collection: OCIMY5_PLB cell viability assay (AID 1918988). Further: nearly all actives have a fitted effect of over 65% in size. Put shortly:
as §1

Results filed as inconclusive are left out. A number with no mark means an inactive call. Active and inactive are the calls of the source. The call rests on the fitted dose curve; in most records, active means well fitted cell-killing curve with a large enough effect; inconclusive means small, poorly fitted or top-dose-only effect, or effect the other way; inactive means no such curve, though single readings can be large or run the other way.
Potency means the concentration at half of the fitted maximal effect.

Consider `C[C@H](NC(=O)Cc1cc(F)cc(F)c1)C(=O)N[C@H](C(=O)OC(C)(C)C)c1ccccc1`, for which the Potency entry in assay [1], in assay [2], in [3], in assay [5] and in assay [6] was “inactive” each time. Also, the viability in [4] was 105%.
With `Cc1ccc2nc(NCCN)c3ncc(C)n3c2c1`, the Potency in assay [1] was 4180 nM (active); in assay [7], 8330 nM (active); in assay [8], 6620 nM (active); in [9], 1320 nM (active); in assay [3], 13200 nM (active); in [4], 4690 nM (active). Also, the Potency in assay [5] was 3720 nM (active); in assay [6] it was 1870 nM (active).
Regarding `C[C@]12CCC(=O)C=C1[C@@H]1CC1[C@H]1[C@H]3[C@@H]4C[C@H]4[C@@]4(CCC(=O)O4)[C@@]3(C)CC[C@H]12` (some centres undefined), the Potency entry in assay [1], in assay [2], in [3] and in [5] was “inactive” throughout.
Consider `CNC(=O)Nc1ccc(-c2nc(N3CC4CCC(C3)O4)c3cnn(C4CCC5(CC4)OCCO5)c3n2)cc1`, for which the Potency in [1] is 3.7 nM (active); in [7] it was 18.7 nM (active); in assay [8], 3720 nM (active); in assay [9] it was 833 nM (active); in [3], 11.8 nM (active); in [4], 16.6 nM (active).
As for `O=C(NCc1ccccc1)[C@H](Cc1ccccc1)NC(=O)[C@@H]1O[C@@H]1C(=O)NCCc1ccc(O)cc1`, the Potency result in [1] and in [8] was “inactive” throughout. In addition, the Potency in [2] is 16600 nM (active). Besides, in [4], the viability was 128%.
With `CCCCC(=O)O[C@]1(C(=O)CO)[C@@H](C)C[C@H]2[C@@H]3CCC4=CC(=O)C=C[C@]4(C)[C@@]3(F)[C@@H](O)C[C@@]21C`, the Potency entry in assay [1] and in assay [6] was “inactive” in each case. Moreover, the Potency in assay [7] is 37.2 nM (active); in assay [9] it was 9.3 nM (active); in assay [3] it was 37.2 nM (active).
On to `N#Cc1ccc(COC[C@H]2O[C@@H](n3c(NCc4ccc(Cl)c(Cl)c4)nc4c(N)ncnc43)[C@@H](O)[C@@H]2O)cc1`, for which the Potency in [1] is 5900 nM (active); in assay [7] it was 16600 nM (active); in assay [9], 3720 nM (active); in assay [3] it was 5260 nM (active); in [4], 2960 nM (active); in assay [5] it was 20900 nM (active). In addition, the Potency in assay [6] was 16600 nM (active).
Regarding `C[C@@]12C[C@@]3(O)O[C@@H](O1)[C@]1(COC(=O)c4ccccc4)[C@@H]3C[C@@]12O[C@@H]1O[C@H](CO)[C@@H](O)[C@H](O)[C@@H]1O`, the Potency result in assay [1], in assay [2], in [8], in [9], in assay [3] and in assay [5] was “inactive” throughout. Moreover, the Potency entry in [6] is “inactive”.
In the case of `COc1cccc2c1C(=O)c1c(O)c3c(c(O)c1C2=O)C[C@@](O)(C(C)=O)C[C@H]3O[C@H]1C[C@H](N)[C@H](O)[C@H](C)O1`, the Potency in assay [1] is 83.3 nM (active); in assay [2], 118 nM (active); in assay [8], 418 nM (active); in assay [9], 46.9 nM (active); in [3] it was 105 nM (active); in [4], 166 nM (active). Moreover, the Potency in [5] was 166 nM (active); in assay [6], 46.9 nM (active).
Regarding `CC(=O)OC[C@@H]1O[C@@H](n2ccc(=O)[nH]c2=O)[C@H](OC(C)=O)[C@H]1OC(C)=O`, the Potency entry in assay [1], in assay [7], in [9] and in assay [3] was “inactive” in each case.
With `CC1(C)[C@H](O[C@H]2O[C@H](C(=O)O)[C@@H](O)[C@H](O)[C@H]2O[C@@H]2O[C@H](C(=O)O)[C@@H](O)[C@H](O)[C@H]2O)CC[C@@]2(C)[C@H]1CC[C@]1(C)[C@H]2C(=O)C=C2[C@H]3C[C@@](C)(C(=O)O)CC[C@]3(C)CC[C@]21C`, the Potency result in assay [1], in assay [7], in assay [9], in [3] and in assay [6] was “inactive” each time. In addition, the viability in assay [4] was 142%.
Take `CC(C)(C)c1nc2c3cc[nH]c(=O)c3c3cc(F)ccc3c2[nH]1`: the Potency is 6620 nM (active) in assay [1]; 1660 nM (active) in assay [7]; 332 nM (active) in assay [8]; 1870 nM (active) in assay [9]; 743 nM (active) in assay [3]; 935 nM (active) in assay [4]. In addition, the results for the Potency in assay [5] and in [6] were 1870 nM (active) and 1320 nM (active), respectively.
`CC(C)Oc1ccc(C(=O)N[C@H](CNC(=O)CN(C)C)Cc2ccc(-c3cn4cccc([C@H](C)O)c4n3)cc2)cc1Cl`: the Potency in assay [1] is 590 nM (active); in assay [2], 83.3 nM (active); in assay [8], 332 nM (active); in assay [9], 418 nM (active); in [4] it was 296 nM (active); in assay [6], 105 nM (active).
With `N#CC(=Cc1ccc(O)c(O)c1)C(=O)NCc1ccccc1`, in [1], the Potency entry is “inactive”. In addition, the Potency is 3320 nM (active) in [2]; 5900 nM (active) in assay [8]; 20900 nM (active) in assay [9]; 9350 nM (active) in [3]; 26400 nM (active) in assay [5]; 8330 nM (active) in assay [6].
For the compound `CCc1c(O)cc(O)c(C(=O)c2ccc(OCCN3CCOCC3)c(OC)c2)c1CC(=O)N(CCOC)CCOC`, the Potency is 1180 nM (active) in assay [1]; 1660 nM (active) in assay [7]; 3320 nM (active) in assay [8]; 469 nM (active) in assay [9]; 662 nM (active) in assay [3]; 1050 nM (active) in assay [5]. In addition, in assay [6], the Potency was 1480 nM (active).
`O=C(O)C[C@H](O)C[C@H](O)C=Cc1c(C2CC2)nc2ccccc2c1-c1ccc(F)cc1`: the Potency in [1] is 14800 nM (active); in assay [2] it was 5260 nM (active); in [8], 2350 nM (active); in assay [9], 20900 nM (active); in assay [3] it was 2640 nM (active); in [6], 18700 nM (active).
